hgDAF12 agonist: H. glycines DAF-12 receptor agonists, primary screen, cell-based, luminescence, HEK293, GAL4 fusion, UAS-luciferase. HEK293 GAL4-hgDAF12 UAS-luciferase reporter, agonist luminescence; normalized to butyrate control. activation, % at 6.8 µM. 370,000 compounds, 1.8% hits. AID 687014, 2013;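 active means activation above a cutoff set at the mean of all screened compounds plus 3 SD, cut at about 10% in these data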;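 further: 0% = DMSO wells and 100% = sodium butyrate wells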
PolyA inhibitor: polyadenylation inhibitors in yeast reporter cells, primary screen, luminescence, S. cerevisiae | S. cerevisiae SKY197-pL101 polyadenylation reporter, beta-gal luminescence; efflux-impaired pdr1/pdr3 knockout yeast; score 100 = 6 SD above DMSO | AID 1875, 2009 | 300,000 compounds, 0.02% hits | activity score, % at 12 µM;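 active means lowest replicate activity score at least 50, where 100 means six control SD above control mean; inconclusive means lowest score under 50 but half or more replicates reach 50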;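 further: yeast exposed to compound for 9 h at 30 °C; higher score means more reporter readthrough which indicates perturbed polyadenylation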
DAX1 inh-1: DAX1 (NR0B1) inhibitors on StAR promoter, primary screen, cell-based, luminescence, SF-1 (NR5A1), full-length DAX-1 | HEK293T StAR-luciferase reporter, SF-1/DAX-1 repression relief | inhibition, % at 6.8 µM | 370,000 compounds, 1.1% hits | AID 652010, 2013;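 active means inhibition above the mean over all tested compounds plus 3 SD, cut at about 3.6% in these data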;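 further: 0% = DAX-1 cells with DMSO and 100% = cells lacking DAX-1 with DMSO; higher inhibition means more luminescence from relief of DAX-1 repression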
ssDAF-12 act: S. stercoralis DAF-12 nuclear receptor activators, primary screen, cell-based, luminescence, HEK293, GRIP1 co-expression, lit1-tk-luc; HEK293 ssDAF-12/GRIP1 lit1-tk-luc reporter; % of 3 µM dafachronic acid response; activation, % at 6.8 µM; 370,000 compounds, 1% hits;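 active means activation above the mean over all tested compounds plus 3 SD, cut at about 0.9% in these data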;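 further: 0% = DMSO-only wells and 100% = 3 µM delta7-dafachronic acid wells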
DAX1 inh-2: DAX1 (NR0B1) inhibitors, primary screen, cell-based, HEK293, Gal4-DAX1, luciferase luminescence | AID 504766, 2011 | inhibition, % at 6.75 µM | Nuclear receptor subfamily 0 group B member 1 (Homo sapiens), P51843 | 340,000 compounds, 0.99% hits | HEK293 Gal4-DAX1 luciferase reporter;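 active means inhibition above the mean over all tested compounds plus 3 SD, cut at about 4.2% in these data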;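 further: 0% = DAX1-transfected cells with DMSO and 100% = empty-vector control cells with DMSO; inhibition shows as a rise in luminescence from relieved DAX1 repression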
Target sequence (P51843 207-470 limits assumed): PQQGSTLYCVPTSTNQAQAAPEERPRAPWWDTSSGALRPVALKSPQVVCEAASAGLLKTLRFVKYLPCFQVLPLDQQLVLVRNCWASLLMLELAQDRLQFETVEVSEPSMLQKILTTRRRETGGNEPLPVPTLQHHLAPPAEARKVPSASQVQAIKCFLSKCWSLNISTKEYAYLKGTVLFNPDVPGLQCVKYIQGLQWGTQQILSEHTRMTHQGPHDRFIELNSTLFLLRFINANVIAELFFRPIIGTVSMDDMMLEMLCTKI
hcDAF-12 act: H. contortus DAF-12 nuclear receptor activators, primary screen, cell-based, luminescence, HEK293, lit1-tk-luc reporter; 370,000 compounds, 1.4% hits; HEK293 hcDAF-12 lit1-tk-luc reporter; 0% DMSO, 100% Δ7-dafachronic acid; activation, % at 6.8 µM;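 active means activation above the mean of all tested compounds plus 3 SD, cut at about 5.5% in these data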;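 further: 100% = response to 3 µM Δ7-dafachronic acid high control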
LXRb hcDAF ctr: LXR agonists, Gal4 luciferase reporter, confirmation, counter-screen for hcDAF-12 agonist project, cell-based, luminescence, HEK293, H. contortus campaign; 3,400 tested, under 10 active; shares compounds with hcDAF-12 act; activation, % at 6.8 µM; HEK293 Gal4-LXR tk-luc reporter, 24 h; normalized: DMSO 0%, positive control 100%; AID 743027, 2013;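 active means mean percent activation of the reporter above a cutoff set as the average over tested compounds plus their standard deviation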
hcDAF12 ag: H. contortus DAF-12 receptor agonists, confirmation, cell-based, luminescence, HEK293, lit1-tk-luc, triplicate | shares compounds with hcDAF-12 act | HEK293 hcDAF-12 lit1-tk-luc reporter; % of Δ7-dafachronic acid response | 3,400 compounds, 61% hits | activation, % at 6.8 µM;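 active means mean activation across triplicate tests above the threshold derived from the earlier primary screen, cut at about 5.5% in these data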;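 further: 0% = DMSO only wells and 100% = 3 µM Δ7-dafachronic acid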
hgDAF12 ag: H. glycines DAF-12 receptor agonists, confirmation, cell-based, luminescence, HEK293, GAL4-LBD fusion. shares compounds with hgDAF12 agonist. HEK293 GAL4-hgDAF12 luciferase reporter, agonist mode; percent of butyrate response. activation, % at 6.8 µM. 3,300 compounds, 80% hits. AID 743050, 2013;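 active means mean activation over triplicate wells above the hit cutoff derived from the earlier primary screen, cut at about 11% in these data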;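 further: 0% = DMSO low control and 100% = 2 mM sodium butyrate high control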
LXR ag 2: LXR agonists, Gal4 luciferase reporter, confirmation, counter-screen for hgDAF-12 agonist project, cell-based, luminescence, HEK293, H. glycines campaign | shares compounds with hgDAF12 agonist | 24 h | activation, % at 6.8 µM | 3,300 tested, under 10 active | AID 743051, 2013;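 active means mean activation of the triplicate above a set limit carried over from the primary screen, none filed active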
The depositor's hits bear a star; ? = inconclusive; · = no result shown. Most compounds without a hit are left out; they make up all but 4.1% or so of the library.

SMILES | hgDAF12 agonist | PolyA inhibitor | DAX1 inh-1 | ssDAF-12 act | DAX1 inh-2 | hcDAF-12 act | LXRb hcDAF ctr | hcDAF12 ag | hgDAF12 ag | LXR ag 2
O=C(c1ccc(Cl)s1)N1CCCC1 | -2 | 0 | 0 | 0 | 2 | 0 | · | · | · | ·
C/C(=N\Nc1ccc(C(=O)O)cc1)c1ccc(Cl)s1 | 16* | -8 | 3 | 1.1* | -1 | 8.2* | 1 | 11* | 20* | 1
COC1=C[C@H](C(=O)NCc2ccc(Br)cc2)C(C)C(c2ccccc2)CC1=O (some centres undefined) | -2 | · | 0 | -1 | · | 1 | · | · | · | ·
Cc1ccc(-n2c(SCC(=O)Nc3ccc(S(=O)(=O)Nc4nccs4)cc3)nnc2-c2cccs2)cc1 | -2 | · | 1 | -1 | · | 0 | · | · | · | ·
Oc1ccccc1-c1cc(-c2cccc(F)c2)n[nH]1 | 24* | -16 | 4.4* | 2.4* | 3 | 21* | 2 | 16* | 27* | 1
Cc1ccc(CNC(=O)C2CCCN(c3nn4c(=O)cc(C)nc4s3)C2)cc1 (centres undefined) | -1 | 20 | 0 | -2 | 0 | 0 | · | · | · | ·
CCCCCn1nnnc1C1(C)CCC(=O)N1Cc1ccco1 (centres undefined) | 4 | · | 0 | -1 | · | 3 | · | · | · | ·
O=C(Cn1cnc2ccccc2c1=O)Nc1ccc2c(c1)OCCO2 | 17* | -15 | 3 | 0 | 4 | 5 | · | · | 14* | 1
COc1ccc2nc3c(cc2c1)c(NC(=O)c1cccs1)nn3CC(C)C | -4 | -8 | -2 | -2 | -2 | -3 | · | · | · | ·
C/C=C/C(=O)N[C@@H]1c2ccccc2CC[C@@H]1OCc1ccccc1 | -3 | · | 0 | -1 | 0 | -1 | · | · | · | ·
Nn1c(SCC(=O)N2c3ccccc3Sc3ccc(Cl)cc32)nnc1-c1n[nH]c2c1CCC2 | -3 | · | 0 | -2 | · | -2 | · | · | · | ·
O=C(Nc1ccc2c(c1)OCO2)OC1CCC12CCCCC2 (centres undefined) | 15* | · | 3 | 0 | · | 0 | · | · | 13* | 0
Cc1cc(NC(=O)c2nn3cccnc3c2Cl)no1 | 14* | -4 | 3 | 1 | 0 | 2 | · | · | 15* | 1
CCOC(=O)[C@@]12CN(C(=O)OC(C)(C)C)CC=C1N(Cc1ccc(OC)cc1)C(=O)[C@H]2CC(=O)NCCCCc1ccccc1 | -1 | · | 0 | -2 | · | -3 | · | · | · | ·
COc1ccccc1C(=O)NNC(=O)c1ccccc1F | 16* | -5 | 3 | 1.5* | 1 | 11* | 1 | 11* | 15* | 1
COc1ccc2c(CC(=O)Nc3ncc(C)s3)coc2c1 | 18* | 2 | 2 | 0 | 2 | 4 | · | · | 18* | 1
CC(=O)Nc1cccc(-c2nc3ccc(NC(C)=O)cc3s2)c1 | 19* | -18 | 1 | 1 | 1 | 4 | · | · | 12* | 1
Cn1c(O)c(N=NC(=O)c2ccccc2O)c2ccccc21 | 22* | -27 | 3 | 1.6* | 1 | 11* | 1 | 13* | 17* | 1
Cc1nn(-c2ccccc2)c(Cl)c1/C=N/NC(=O)c1cccc(S(=O)(=O)N2CCCC2)c1 | 1 | 9 | 1 | -1 | -1 | 2 | · | · | · | ·
CCOC(=O)/C(C#N)=C/Nc1cc(OC)ccc1OC | 2 | 2 | -1 | -1 | 0 | -2 | · | · | · | ·
CCN(CC)C(=O)CC[C@@H]1CC[C@]2(CCCN(Cc3cccs3)C2)O1 | 4 | · | 0 | 0 | · | 0 | · | · | · | ·
CN(C)c1ccc(N=Nc2cccc3ccoc23)cc1 | 19* | -2 | 3 | 1.6* | 6.5* | 16* | 1 | 9.0* | 20* | 1
Cc1ccc2nc(NC(=O)c3ccccn3)sc2c1 | -14 | -19 | -6 | -4 | -8 | -4 | · | · | · | ·
O=C(Cn1nnc(-c2ccncc2)n1)Nc1ccc(Oc2ccccc2)cc1 | -2 | · | -1 | -1 | · | -4 | · | · | · | ·
O=C(O)/C=C\C(=O)Nc1ccccc1C#Cc1ccc(Br)cc1 | 22* | -10 | 3.8* | 2.1* | 3 | 16* | 0 | 1 | 16* | 1
CSc1nc2ccc(NC(=O)c3ccccn3)cc2s1 | 16* | -14 | 3.9* | 1.3* | -1 | 10* | 2 | 7.8* | 17* | 1
CN(C)c1ccc(/C=C2\CCCCC2=O)cc1 | 18* | -7 | 4 | 0 | 4 | 5 | · | · | 14* | 1
COC(=O)[C@]12C[C@H](CC(=O)N3CCOCC3)C(=O)N(Cc3ccco3)C1=C[C@H](C1CCCC1)O[C@@H]2C | -2 | · | 0 | -1 | · | -2 | · | · | · | ·
OC[C@H]1O[C@@H](c2nc3ccc(-c4nc(-c5ccc(Br)cc5)no4)cc3[nH]2)C[C@@H]1O | 14* | · | 4.4* | 0 | · | 4 | · | · | 9 | 1
COc1ccc(NC(=O)c2cc(C3CCCCN3S(=O)(=O)c3ccc(F)cc3F)on2)c(C)c1 (centres undefined) | -5 | · | -2 | -2 | · | 0 | · | · | · | ·

Assay outcomes: PubChem BioAssay, several laboratories
